For assay [1], the target named is Nuclear respiratory factor 1 (Homo sapiens) (UniProt Q16656). As to the kind of experiment: ATG_NRF1_CIS: Attagene CIS-FACTORIAL HepG2 Assay for human Nuclear Respiratory Factor 1 (NRF1) Orphan Gene (AID 2282987). As to conditions: HepG2 NRF1 cis-element reporter, Attagene multiplex; actives raise or lower the signal. The method in brief: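 Cells (HepG2, transient MRTU transfection) are exposed to compound for 24 h, then RNA isolated and reporter mRNA amplified and fluorescently labelled. Fragments are separated by capillary electrophoresis; signal change is fitted bidirectionally relative to DMSO.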

The target of assay [2] is Myc proto-oncogene protein (Homo sapiens) (UniProt P01106). The experiment in a line: ATG_Myc_CIS: Attagene CIS-FACTORIAL HepG2 Assay for human Myelocytomatosis (Myc) Proto-Oncogene Transcription Factor (AID 2282990). The note with it: HepG2, Attagene cis-reporter transcription factor activity; actives raise or lower the signal. The method in brief:
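After 24 h chemical treatment of HepG2 cells carrying multiplexed cis-regulated reporter constructs, reporter transcripts quantified by RT-PCR and capillary electrophoresis of fluorescent fragments. Gain or loss fitted against DMSO baseline.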

A short description of assay [3]: ATG_NRF2_ARE_CIS: Attagene CIS-FACTORIAL HepG2 Assay for human Nuclear Factor Erythroid 2 Related Factor 2 (NFR2) response to Antioxidant Response Elements (ARE) (AID 2282992). The note with it: HepG2 Attagene ARE/NRF2 reporter, transcription factor activity; actives raise or lower the signal. In a few lines:
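Endogenous transcription factor activity read out as reporter transcript levels (RT-PCR plus capillary electrophoresis, fluorescence) in transiently transfected HepG2 cells. Measured at 24 h after dosing; gain or loss of signal fitted versus DMSO.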

Assay [4] in a line: ATG_Oct_MLP_CIS: Attagene CIS-FACTORIAL HepG2 Assay for human Octamer-Binding Transcription Factor (Oct) (AID 2282993). As to conditions: HepG2 Attagene cis-factorial Oct reporter, mRNA; actives raise or lower the signal. In a few lines: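 Multiplexed cis-reporter assay in human liver HepG2 cells, 24 h incubation. Reporter RNA amplified and labelled, then resolved by capillary electrophoresis; DMSO serves as negative control and baseline.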

Assay [5] deals with Cellular tumor antigen p53 (Homo sapiens) (UniProt P04637). As to the kind of experiment: ATG_p53_CIS: Attagene CIS-FACTORIAL HepG2 Assay for human p53 Transcription Factor (AID 2282994). The note with it: HepG2 p53 cis-element reporter, Attagene mRNA; actives raise or lower the signal. In a few lines:
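Endogenous p53 activity read in transiently transfected HepG2 from a cis-element-driven reporter transcript after 24 h exposure. RNA reverse-transcribed, PCR-amplified, fluorescently labelled and sized by capillary electrophoresis; gain or loss fitted against DMSO baseline.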

A short description of assay [6]: BSK_3C_TissueFactor: BioMAP Diversity Plus: 3C Assay for Tissue Factor Biomarker Activity (AID 2282997). The note with it: BioMAP 3C HUVEC, tissue factor biomarker readout; actives raise or lower the signal. In a few lines: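 Readout: Tissue Factor ELISA. Cells: human primary umbilical vein endothelium. Time: 24 h after dosing. Analysis: bidirectional fit, DMSO baseline.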

The nature of assay [7]: BSK_3C_uPAR: BioMAP Diversity Plus: 3C Assay for Urokinase-type plasminogen activator receptor (uPAR) Biomarker Activity (AID 2282998). As to conditions: BioMAP 3C HUVEC, uPAR biomarker ELISA; actives raise or lower the signal. In a few lines: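 Dose primary human umbilical vein endothelial cells, incubate 24 h, measure cell-surface uPAR by ELISA, then fit the signal in both directions against the DMSO negative control.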
(ELISA stands for enzyme-linked immunosorbent assay.)

Assay [8] can be described thus: BSK_3C_VCAM1: BioMAP Diversity Plus: 3C Assay for Vascular cell adhesion molecule 1 (VCAM1) Biomarker Activity (AID 2282999). As to conditions: BioMAP 3C HUVEC, VCAM1 ELISA, cytokine-stimulated; actives raise or lower the signal. The method in brief: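 Activity fitted in both directions relative to DMSO, with ELISA measurement of the surface marker on primary HUVEC (3C) at 24 h post-treatment; parallel SRB staining (0.1% SRB, TCA-fixed, 560 nm) flagged overt cytotoxicity.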

A short description of assay [9]: BSK_4H_Eotaxin3: BioMAP Diversity Plus: 4H Assay for Eotaxin 3 Biomarker Activity (AID 2283000).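 As to outcome: CCL26 protein level quantified by ELISA in parallel with SRB cytotoxicity check.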 The note with it: primary human endothelial cells (HUVEC); actives raise or lower the signal. The method in brief:
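HUVEC, 24 h post-dose, ELISA for Eotaxin-3/CCL26. Gain or loss of signal fitted bidirectionally vs DMSO baseline.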

Assay [10] has as its target human Peroxisome Proliferator-activated Receptor alpha (PPARa), PPARA (gene 5465) (UniProt Q07869). The experiment in a line: ATG_PPARa_TRANS: Attagene TRANS-FACTORIAL HepG2 Assay for human Peroxisome Proliferator-activated Receptor alpha (PPARa) (AID 2283001; active = hit-call score of the fitted dose curve at least 0.9, where 1 is the maximum). The method in brief: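 Transfected HepG2 cells treated with test chemical for 24 h. RNA isolated, reverse-transcribed with oligo(dT), PCR-amplified, FAM-labelled and HpaI-digested. Fragments sized by capillary electrophoresis; gain-of-signal fit relative to DMSO.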

The target of assay [11] is human Retinoic Acid Receptor beta (RARb), RARB (gene 5915) (UniProt P10826). The experiment in a line: ATG_RARb_TRANS: Attagene TRANS-FACTORIAL HepG2 Assay for human Retinoic Acid Receptor beta (AID 2283004; active = hit-call score of the fitted dose curve at least 0.9, where 1 is the maximum). The method in brief:
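HepG2 cells transiently transfected with multiplexed GAL4-UAS reporter units expressing chimeric NR–Gal4 fusions; 24 h compound exposure. Reporter mRNA quantified by RT-PCR, 6-FAM labelling, HpaI digestion and capillary electrophoresis; gain-of-signal fitted against DMSO baseline.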

The target in assay [12] is Retinoic acid receptor alpha (Homo sapiens) (UniProt P10276). As to the kind of experiment: ATG_RARa_TRANS: Attagene TRANS-FACTORIAL HepG2 Assay for human Retinoic Acid Receptor alpha (RARa) (AID 2283005; active = hit-call score of the fitted dose curve at least 0.9, where 1 is the maximum). The method in brief:
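Reporter transcripts, measured by RT-PCR with fluorescent labeling and capillary electrophoresis after 24 h dosing, reflect activity of an exogenous human RARa–GAL4 fusion in transiently transfected HepG2. Fitted for increase relative to DMSO.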

The nature of assay [13]: BSK_3C_Proliferation: Cell Proliferation Assessment in the BioMAP Diversity Plus: 3C Assay (AID 2283006).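 As to AC50: potency may reflect either rise or fall in cell number versus DMSO.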 As to conditions: primary human endothelial cells (HUVEC). In a few lines:
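HUVEC, sub-confluent; 48 h chemical exposure; 10% TCA fix, 0.1% SRB stain, A560 total protein. Gain or loss of signal fitted both directions vs DMSO control.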

The target of assay [14] is Nuclear receptor subfamily 1 group I member 2 (Homo sapiens) (UniProt O75469). The experiment in a line: ATG_PXR_TRANS: Attagene TRANS-FACTORIAL HepG2 Assay for human Pregnane X Receptor (PXR) (AID 2283008; active = hit-call score of the fitted dose curve at least 0.9, where 1 is the maximum). In a few lines:
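Transactivation by exogenous PXR–GAL4 fusion measured as reporter transcript induction after 24 h compound treatment of transfected human HepG2 cells. Read-out via RT-PCR and capillary electrophoresis of labelled fragments, fitted upward relative to DMSO.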

Assay [15] in a line: ATG_NF_kB_CIS: Attagene CIS-FACTORIAL HepG2 Assay for human Nuclear Factor Kappa B (NF-kB) (AID 2282991). The note with it: HepG2 Attagene cis-factorial NF-kB reporter mRNA; actives raise or lower the signal. In a few lines:
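Measures mRNA induction of an NF-kB-responsive cis-element reporter in HepG2 cells transfected with multiple reporter units, sampled 24 h post-dosing; quantified by fluorescence after RT-PCR and capillary electrophoresis, fitted for activation or inhibition against DMSO.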

In assay [16] the target is Peroxisome proliferator-activated receptor gamma (Homo sapiens) (UniProt P37231). The experiment in a line: ATG_PPARg_TRANS: Attagene TRANS-FACTORIAL HepG2 Assay for human Peroxisome Proliferator-activated Receptor-gamma (PPARg) (AID 2283007; active = hit-call score of the fitted dose curve at least 0.9, where 1 is the maximum). In a few lines:
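Gain-of-signal endpoint relative to DMSO, derived from reporter mRNA levels quantified by RT-PCR and capillary electrophoresis. Cells were HepG2 transiently expressing a chimeric NR-Gal4 construct with GAL4-UAS reporters, exposed to chemicals for 24 h.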

Read-out in assay [17]: Intercellular Adhesion Molecule 1 (ICAM1), ICAM1 (gene 3383)
The experiment in a line: BSK_3C_ICAM1: BioMAP Diversity Plus: 3C Assay for Intercellular Adhesion Molecule 1 (ICAM1) Biomarker Activity (AID 2283003). The note with it: primary human endothelial cells (HUVEC); actives raise or lower the signal. In a few lines: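 ELISA read-out of ICAM-1; HUVEC (primary human), 3C system, 24 h post-dosing; bidirectional fit vs DMSO baseline.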

Assay [18] concerns the target human Peroxisome Proliferator-activated Receptor delta (PPARd), PPARD (gene 5467) (UniProt Q03181). As to the kind of experiment: ATG_PPARd_TRANS: Attagene TRANS-FACTORIAL HepG2 Assay for human Peroxisome Proliferator-activated Receptor delta (PPARd) (AID 2283002; active = hit-call score of the fitted dose curve at least 0.9, where 1 is the maximum). In a few lines:
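Read-out is induced reporter mRNA, quantified by RT-PCR with fluorescent labelling and capillary electrophoresis after 24 h dosing. Cells are HepG2 transiently carrying multiple GAL4-UAS reporter units driven by exogenous NR-GAL4 chimeras; DMSO serves as baseline.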

Values joined by “and” are separate entries in the source; they are usually repeats but may differ in a detail not shown here. Identical values can stand only once. Inconclusive results are not listed. More than one record can exist for a structure, and the calls need not agree. Active and inactive are the calls of the source. The calls were made as follows, unless noted: active = hit-call score of the fitted dose curve at least 0.9, where 1 is the maximum; inactive = score below 0.9.

human Peroxisome Proliferator-activated Receptor alpha (PPARa), PPARA (gene 5465), sequence (Q07869 whole entry, looked up, the tested form may be a part): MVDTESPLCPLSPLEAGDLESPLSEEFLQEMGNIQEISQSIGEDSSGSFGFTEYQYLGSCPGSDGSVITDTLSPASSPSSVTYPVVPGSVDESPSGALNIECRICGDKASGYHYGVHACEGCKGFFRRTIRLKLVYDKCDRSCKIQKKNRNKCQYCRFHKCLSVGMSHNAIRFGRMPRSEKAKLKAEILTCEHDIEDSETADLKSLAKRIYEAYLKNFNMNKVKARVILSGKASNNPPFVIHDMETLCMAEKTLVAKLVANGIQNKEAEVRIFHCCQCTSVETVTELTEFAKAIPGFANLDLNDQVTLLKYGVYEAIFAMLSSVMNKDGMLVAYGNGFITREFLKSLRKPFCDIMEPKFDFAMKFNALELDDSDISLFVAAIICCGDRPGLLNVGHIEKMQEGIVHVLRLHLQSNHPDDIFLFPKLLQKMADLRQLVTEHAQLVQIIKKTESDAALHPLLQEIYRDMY
Peroxisome proliferator-activated receptor gamma (Homo sapiens), sequence (P37231 whole entry, looked up, the tested form may be a part): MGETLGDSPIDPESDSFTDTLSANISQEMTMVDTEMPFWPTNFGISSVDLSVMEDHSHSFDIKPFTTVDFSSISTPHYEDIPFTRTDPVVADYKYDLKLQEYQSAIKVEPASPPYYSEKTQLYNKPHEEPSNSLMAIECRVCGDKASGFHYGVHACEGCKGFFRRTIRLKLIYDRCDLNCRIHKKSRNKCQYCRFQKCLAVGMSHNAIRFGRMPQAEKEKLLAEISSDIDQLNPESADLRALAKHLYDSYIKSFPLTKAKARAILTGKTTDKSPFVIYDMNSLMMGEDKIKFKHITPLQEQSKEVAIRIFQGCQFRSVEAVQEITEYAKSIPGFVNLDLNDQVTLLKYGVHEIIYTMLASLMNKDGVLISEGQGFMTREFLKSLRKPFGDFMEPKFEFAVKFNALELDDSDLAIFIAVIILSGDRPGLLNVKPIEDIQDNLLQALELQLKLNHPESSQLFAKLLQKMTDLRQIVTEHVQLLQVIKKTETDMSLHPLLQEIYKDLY
Myc proto-oncogene protein (Homo sapiens), sequence (P01106 whole entry, looked up, the tested form may be a part): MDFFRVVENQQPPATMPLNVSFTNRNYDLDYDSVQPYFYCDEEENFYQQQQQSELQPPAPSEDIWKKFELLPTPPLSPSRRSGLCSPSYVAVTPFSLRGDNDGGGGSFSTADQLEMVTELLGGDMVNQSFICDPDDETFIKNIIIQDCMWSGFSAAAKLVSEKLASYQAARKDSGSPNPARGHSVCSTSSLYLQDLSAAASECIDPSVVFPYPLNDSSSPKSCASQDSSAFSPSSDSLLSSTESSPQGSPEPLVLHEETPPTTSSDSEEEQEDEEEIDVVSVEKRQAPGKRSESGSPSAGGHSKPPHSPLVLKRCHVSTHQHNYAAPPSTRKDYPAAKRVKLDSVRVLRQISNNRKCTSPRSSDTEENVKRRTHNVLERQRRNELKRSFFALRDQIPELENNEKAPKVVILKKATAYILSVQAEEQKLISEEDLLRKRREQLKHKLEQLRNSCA
human Peroxisome Proliferator-activated Receptor delta (PPARd), PPARD (gene 5467), sequence (Q03181 whole entry, looked up, the tested form may be a part): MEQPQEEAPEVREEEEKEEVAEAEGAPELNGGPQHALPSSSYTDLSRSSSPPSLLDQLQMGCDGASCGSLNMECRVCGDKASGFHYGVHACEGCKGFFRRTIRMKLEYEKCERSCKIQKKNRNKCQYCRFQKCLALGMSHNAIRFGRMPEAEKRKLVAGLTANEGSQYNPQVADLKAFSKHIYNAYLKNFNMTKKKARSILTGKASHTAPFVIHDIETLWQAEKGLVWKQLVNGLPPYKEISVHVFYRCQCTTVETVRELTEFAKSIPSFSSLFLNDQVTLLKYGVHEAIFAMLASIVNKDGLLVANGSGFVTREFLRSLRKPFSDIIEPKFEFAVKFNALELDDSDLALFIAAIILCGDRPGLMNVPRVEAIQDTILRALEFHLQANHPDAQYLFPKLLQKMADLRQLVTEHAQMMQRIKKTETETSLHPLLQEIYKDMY
Cellular tumor antigen p53 (Homo sapiens), sequence (P04637 whole entry, looked up): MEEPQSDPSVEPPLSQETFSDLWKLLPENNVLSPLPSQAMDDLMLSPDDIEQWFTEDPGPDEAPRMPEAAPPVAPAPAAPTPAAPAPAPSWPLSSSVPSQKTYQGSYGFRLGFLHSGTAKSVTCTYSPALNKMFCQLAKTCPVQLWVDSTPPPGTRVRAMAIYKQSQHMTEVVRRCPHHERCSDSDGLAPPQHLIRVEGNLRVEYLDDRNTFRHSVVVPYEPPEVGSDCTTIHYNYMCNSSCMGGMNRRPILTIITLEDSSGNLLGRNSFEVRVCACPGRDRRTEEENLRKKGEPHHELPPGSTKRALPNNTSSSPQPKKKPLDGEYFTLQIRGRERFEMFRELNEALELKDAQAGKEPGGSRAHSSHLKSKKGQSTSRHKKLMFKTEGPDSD
Nuclear receptor subfamily 1 group I member 2 (Homo sapiens), sequence (O75469 whole entry, looked up, the tested form may be a part): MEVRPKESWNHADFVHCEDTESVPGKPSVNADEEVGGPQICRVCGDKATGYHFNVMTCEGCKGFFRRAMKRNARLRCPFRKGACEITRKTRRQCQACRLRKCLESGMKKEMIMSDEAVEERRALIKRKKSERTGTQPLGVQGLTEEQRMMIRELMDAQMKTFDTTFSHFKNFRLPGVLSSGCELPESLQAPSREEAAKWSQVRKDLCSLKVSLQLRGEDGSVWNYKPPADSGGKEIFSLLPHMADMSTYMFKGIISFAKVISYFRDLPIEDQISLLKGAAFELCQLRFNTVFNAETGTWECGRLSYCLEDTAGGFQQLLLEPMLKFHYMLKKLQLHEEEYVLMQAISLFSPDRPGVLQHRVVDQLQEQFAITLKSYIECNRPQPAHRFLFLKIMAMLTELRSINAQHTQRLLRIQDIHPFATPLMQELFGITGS
Nuclear respiratory factor 1 (Homo sapiens), sequence (Q16656 whole entry, looked up, the tested form may be a part): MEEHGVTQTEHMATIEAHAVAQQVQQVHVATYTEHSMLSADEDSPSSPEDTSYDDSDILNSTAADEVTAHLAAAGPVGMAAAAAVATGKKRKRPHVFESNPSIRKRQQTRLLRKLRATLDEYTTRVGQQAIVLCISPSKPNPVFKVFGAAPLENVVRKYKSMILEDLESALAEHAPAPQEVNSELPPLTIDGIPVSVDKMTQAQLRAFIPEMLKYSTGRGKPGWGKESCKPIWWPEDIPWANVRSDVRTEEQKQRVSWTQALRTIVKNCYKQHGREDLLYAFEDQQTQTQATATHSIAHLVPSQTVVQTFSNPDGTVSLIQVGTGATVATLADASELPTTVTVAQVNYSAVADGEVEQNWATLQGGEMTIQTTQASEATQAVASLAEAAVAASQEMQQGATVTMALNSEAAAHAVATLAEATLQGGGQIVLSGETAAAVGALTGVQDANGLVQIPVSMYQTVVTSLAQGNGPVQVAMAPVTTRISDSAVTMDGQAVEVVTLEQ
Retinoic acid receptor alpha (Homo sapiens), sequence (P10276 whole entry, looked up, the tested form may be a part): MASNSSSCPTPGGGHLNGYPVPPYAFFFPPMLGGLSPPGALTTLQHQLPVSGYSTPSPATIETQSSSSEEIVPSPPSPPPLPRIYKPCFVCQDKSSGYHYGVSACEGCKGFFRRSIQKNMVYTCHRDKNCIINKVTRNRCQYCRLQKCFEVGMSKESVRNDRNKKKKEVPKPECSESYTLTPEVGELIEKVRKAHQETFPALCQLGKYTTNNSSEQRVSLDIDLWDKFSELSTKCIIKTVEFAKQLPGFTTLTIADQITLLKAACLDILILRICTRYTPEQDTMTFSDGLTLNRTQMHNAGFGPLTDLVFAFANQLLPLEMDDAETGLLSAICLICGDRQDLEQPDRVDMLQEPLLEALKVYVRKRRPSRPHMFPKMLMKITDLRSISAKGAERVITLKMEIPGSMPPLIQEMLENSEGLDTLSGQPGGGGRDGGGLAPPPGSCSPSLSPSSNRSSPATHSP
human Retinoic Acid Receptor beta (RARb), RARB (gene 5915), sequence (P10826 whole entry, looked up, the tested form may be a part): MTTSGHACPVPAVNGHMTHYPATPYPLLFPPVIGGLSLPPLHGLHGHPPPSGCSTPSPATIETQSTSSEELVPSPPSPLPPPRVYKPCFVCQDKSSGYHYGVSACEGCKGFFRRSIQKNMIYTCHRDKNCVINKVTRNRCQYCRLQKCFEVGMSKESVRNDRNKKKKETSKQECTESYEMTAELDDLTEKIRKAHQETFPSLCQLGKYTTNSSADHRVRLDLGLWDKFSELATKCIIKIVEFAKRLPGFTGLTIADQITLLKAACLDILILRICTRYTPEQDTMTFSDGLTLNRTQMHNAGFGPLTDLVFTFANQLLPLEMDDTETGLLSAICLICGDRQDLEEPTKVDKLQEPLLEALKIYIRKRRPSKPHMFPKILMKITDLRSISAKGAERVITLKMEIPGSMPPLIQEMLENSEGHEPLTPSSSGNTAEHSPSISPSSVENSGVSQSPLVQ

Take `O=C(O)C(Cl)(Cl)Cl`: the result in assay [1], in assay [2], in [3], in assay [4], in assay [5] and in assay [6] was inactive. In addition, the outcome in assay [7], in [8], in assay [9], in assay [10], in assay [11] and in [12] was inactive. In addition, the result in assay [13] and in [14] was inactive.

In the case of `COc1cc2c(cc1OC)[C@@]13CCN4CC5=CCO[C@H]6CC(=O)N2[C@H]1[C@H]6[C@H]5C[C@H]43`, the molecule was classed as inactive in [1], in [2], in assay [15], in [3], in assay [4] and in assay [5]. Besides, the molecule was called inactive in [10], in assay [16] and in [14].

Turning to `CCOP(=S)(OCC)SCCS(=O)(=O)CC`, the outcome in assay [1], in assay [2], in assay [15], in [4], in assay [5] and in assay [6] was inactive. The result in assay [7], in assay [8], in assay [9], in assay [17], in assay [13] and in [16] was inactive. The AC50 was 19 µM (active) in assay [3] and 7.88 µM (active) in assay [14].

With `CCN(CC)C(=O)Cl`, the call in [1], in [2], in assay [15], in assay [3], in [4] and in [5] was inactive. Besides, the result in assay [18] and in [14] was inactive.

`C[C@@H]1C[C@@H]([C@H](O)CC2CC(=O)NC(=O)C2)C(=O)[C@@H](C)C1`: the call in assay [1], in assay [2], in assay [4], in assay [5], in assay [10] and in [18] was inactive. For the same molecule, the outcome in assay [16] and in [14] was inactive. For the same molecule, the concentration at half-maximal activity (AC50) was 17.9 µM (active) [middle of 4 runs] in assay [15]; 24.1 µM (active) and 25.4 µM (active) in [4]; 1.24 µM (active) and 2.34 µM (active) and 1.67 µM (active) in [5]; 2.05 µM (active) in assay [6]; 5.3 µM (active) in [7]; 12.4 µM (active) in [8]. Further, the half-maximal activity concentration (AC50) was 9.12 µM (active) in [9], 2.9 µM (active) in assay [13] and 23.4 µM (active) in assay [16].

For `COc1cc(OC)nc(NC(=O)NS(=O)(=O)c2ncccc2C(=O)N(C)C)n1`, the call in assay [1], in [2], in assay [15], in assay [3], in assay [4] and in [5] was inactive. The outcome in assay [6], in assay [7], in assay [8], in [9], in assay [10] and in assay [18] was inactive. In assay [13], the result was inactive. In addition, the AC50 in [14] is 100 µM (active).

Regarding `c1ccc(N=NNc2ccccc2)cc1`, the outcome in assay [1], in [5], in assay [10] and in assay [18] was inactive. Besides, the AC50 in assay [2] was 168 µM (active); in [3], 30.9 µM (active); in assay [4], 117 µM (active); in assay [16] it was 65.7 µM (active); in assay [14], 33.6 µM (active).

In the case of `CCC[CH2][Sn]([Cl])([Cl])[Cl]`, the result in assay [1], in assay [2], in assay [15], in assay [4], in assay [5] and in assay [14] was inactive. Further, the AC50 in [3] was 5.38 µM (active).

`C[C@H]1CCCC(=O)CCC/C=C/c2cc(O)cc(O)c2C(=O)O1`: the AC50 in assay [1] was 39.4 µM (active); in assay [4] it was 10.7 µM (active); in [14], 0.407 µM (active). Besides, the outcome in [2], in assay [15], in [3], in assay [5], in assay [10] and in assay [18] was inactive. Also, the outcome in assay [16] was inactive.

Consider `CCC(=O)c1ccccc1`, for which the call in [1], in [2], in assay [15], in assay [3], in assay [4] and in assay [5] was inactive. Also, the outcome in assay [10] and in assay [18] was inactive.

The term AC50 denotes the concentration giving half of the maximal activity seen.
